Rows were chosen to be rich in hits. Some 0.5% of all compounds tested hit in one or more screens of this group.
Tat transport: E. coli Tat export inhibitors, primary screen, MC4100, TorA-mCherry reporter, fluorescence, single point; inhibition, % at 10 µM; hit rate 0.036% among 340,000; AID 488895, 2010;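 active means mean replicate inhibition at least 50% and at least half of replicates individually reaching 50%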;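 further: exported cargo escapes ClpAP degradation while cytoplasmic cargo is degraded and loses fluorescence; 0% = median of neutral control wells and 100% = median of NaSCN control wells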
phage Ecoli inh: growth loss of phage-infected E. coli, primary screen, RecBCD inhibitor project, absorbance, with phage, HTS. inhibition, % at 11.9 µM. hit rate 0.26% among 360,000. AID 651602, 2012; in the data active means inhibition above about 11%
E coli growth-1: E. coli V3065 growth inhibition, primary screen, counter-screen for AddAB inhibitor project, absorbance, OD600. 18 h. inhibition, % at 11.9 µM. hit rate 0.27% among 330,000. AID 449728, 2010;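 active means inhibition above the campaign's mean inhibition across all tested compounds plus 3 SD, cut at about 9.9% in these data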;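 further: uninfected addAB+ strain grown without phage in ampicillin broth; 0% = DMSO wells and 100% = ciprofloxacin 0.95 µg/ml wells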
E coli growth-2: E. coli growth inhibition, primary screen, OD600 | Escherichia coli growth, 23 h; active compounds read low | hit rate 0.21% among 330,000 | OD600 absorbance (test concentration not listed);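 active means OD600 absorbance below the run mean of sample wells minus 3.6 SD, in any replicate, cut at about 0.56 in these data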
AddAB inh: growth inhibition of E. coli expressing H. pylori AddAB, primary screen, AddAB inhibitor project, absorbance; AID 435030, 2010; hit rate 0.29% among 330,000; inhibition, % at 11.9 µM; in the data active means inhibition above about 12%;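 further: 0% = vehicle wells of infected cells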
AddAB confirm: growth loss of phage-infected E. coli expressing H. pylori AddAB, confirmation, AddAB inhibitor project, absorbance, E. coli V3065, T4 phage, triplicate | shares compounds with AddAB inh | OD; T4 phage with gene 2 nonsense mutations | inhibition, % at 11.9 µM | hit rate 64% among 880 | AID 488942, 2010;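 active means mean inhibition above a set limit taken from the earlier primary screen, cut at about 13% in these data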;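 further: higher means less bacterial growth since AddAB block lets phage replicate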
RecBCD counter: growth loss of RecBCD+ E. coli with mutant T4 phage, counter-screen for AddAB inhibitor project, absorbance, V66 E. coli | shares compounds with AddAB inh | OD growth | inhibition, % at 11.9 µM | hit rate 73% among 880;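 active means mean inhibition above the mean of solvent-only control wells plus 3 SD, cut at about 4% in these data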;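 further: optical density read after an 18 h incubation at 37 °C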
bact viab count: bacterial viability inhibition counter-screen, confirmation, counter-screen for AddAB inhibitor project, absorbance; AID 488956, 2010; inhibition, % at 11.9 µM; hit rate 35% among 880; absorbance (AddAB counterscreen); shares compounds with AddAB inh; in the data active means inhibition above about 25%
RecBCD conf: growth loss of phage-infected RecBCD+ E. coli, confirmation, RecBCD inhibitor project, absorbance, E. coli V66, T4 gene 2 phage | inhibition, % at 11.9 µM | E. coli V66 + T4 2- phage, growth OD | hit rate 45% among 890 | shares compounds with phage Ecoli inh;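 active means mean inhibition over triplicates exceeding the hit threshold derived in the original primary screen, cut at about 11% in these data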
Ecoli viability: E. coli viability inhibition, counter-screen for RecBCD inhibitor project, absorbance, high throughput; absorbance (OD) growth; shares compounds with phage Ecoli inh; inhibition, % at 11.9 µM; hit rate 29% among 890; AID 651983, 2013; in the data active means inhibition above about 20%;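 further: E. coli strain V66 grown with compound alone and no phage infection; 0% = bacteria with DMSO vehicle only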
AddAB phage OD: growth loss of phage-infected AddAB-carrying E. coli, confirmation, counter-screen for RecBCD inhibitor project, absorbance, E. coli V3065, T4 phage | inhibition, % at 11.9 µM | E. coli expressing H. pylori AddAB + T4 phage, OD growth; gene 2 mutant T4, recBCD-deleted host | hit rate 45% among 890 | shares compounds with phage Ecoli inh;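 active means mean inhibition above the solvent-only control wells' mean plus 3 SD, cut at about 22% in these data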;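 further: higher means less bacterial growth from phage killing when AddAB is blocked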
The depositor's hits bear a star; · = not tested or not shown.

SMILES	Tat transport	phage Ecoli inh	E coli growth-1	E coli growth-2	AddAB inh	AddAB confirm	RecBCD counter	bact viab count	RecBCD conf	Ecoli viability	AddAB phage OD
O=C(COC(=O)Cc1ccsc1)Nc1ccc(Br)cc1	-8.8	4.7	0.7	0.689	0.4	·	·	·	·	·	·
Oc1ccc2ccccc2c1/C=N/Nc1nnc(-c2ncc[nH]2)c2ccccc12	2.9	16.7*	14.3*	·	18.6*	21.6*	24.2*	22.9	17.4*	21.8*	27.3*
Cc1ccc2nc(-c3ccccc3O)c(Nc3ccc4c(c3)OCCO4)n2c1	14.4	4.5	1.9	0.699	1.6	·	·	·	·	·	·
CCn1cc(C(=O)O)c(=O)c2cc(F)c(N3CCN(C(=S)NC(=O)c4cccc(C)c4)CC3)cc21	28.3	92.9*	97.6*	0.071*	96.5*	99.6*	100.0*	99.5*	102.9*	103.3*	103.9*
CCc1cc(OCCN(C)C)ccc1Cl	-2.2	-4.4	0.8	0.712	-1.1	·	·	·	·	·	·
COc1ccc(C(NC(C)=O)c2cc(Cl)c3cccnc3c2O)cc1 (configuration not stated)	-4.6	14.1*	19.5*	0.678	9.8	·	·	·	6.2	9.1	15.9
Cc1nc(SCC(=O)Nc2ccc(N3CCOCC3)cc2)nc(C)c1C	-10.5	13.5*	13.1*	0.665	13.6*	9.0	9.1*	4.5	6.1	9.8	0.4
C=CCN1C(=O)[C@@H]2Cc3c([nH]c4ccccc34)C(c3cc(OC)c(OC)c(OC)c3)N2C1=S (some centres not stated)	-5.9	6.0	-2.2	0.69	-0.9	·	·	·	·	·	·
CCn1cc(C(=O)O)c(=O)c2cc(F)c(N3CCN(C(=S)NC(=O)c4ccc(Br)cc4)CC3)cc21	43.6	98.9*	97.9*	·	99.0*	98.8*	99.3*	100.2*	101.9*	102.2*	103.2*
COc1cccc(-c2cc(C(=O)NN=Cc3ccc(OC)c(COC(C)=O)c3)c3ccccc3n2)c1	·	·	·	0.781	·	·	·	·	·	·	·
O=c1nc(N/N=C/c2ccccn2)cn[nH]1	-25.6	31.2*	29.2*	·	28.8*	30.5*	31.3*	24.2	23.7*	32.4*	31.1*
Cc1cc(=O)[nH]c(N/N=C/c2ccccn2)n1	-9.5	18.8*	12.8*	·	18.2*	9.8	20.1*	8.9	6.5	16.0	13.1
CCn1cc(C(=O)NCCCN(C)C)c(=O)c2cc(F)c(N3CCN(C)CC3)cc21	37.4	93.3*	99.5*	0.0505*	99.8*	97.3*	90.2*	100.7*	69.9*	98.8*	100.7*
COc1c(N2C[C@@H]3CCCN[C@@H]3C2)c(F)cc2c(=O)c(C(=O)O)cn(C3CC3)c12	106.0*	98.2*	101.9*	·	100.3*	101.9*	101.9*	101.8*	102.6*	104.6*	103.8*
CC(=O)c1cn(CC(=O)Nc2ccc(C)c(C)c2)c2ccccc12	-7.6	3.0	4.1	0.713	2.4	·	·	·	·	·	·
Cc1cc(=O)[nH]c(NN=Cc2ccccn2)n1	·	·	·	0.533	·	·	·	·	·	·	·
CCCNC(=O)c1cn(CC)c2cc(N3CCN(C)CC3)c(F)cc2c1=O	81.0*	100.2*	99.6*	0.0485*	98.1*	101.9*	100.8*	101.0*	102.7*	103.8*	103.0*
Nc1ccc(S(=O)(=O)Nc2nccs2)cc1	2.3	11.6*	15.4*	0.653	29.4*	10.4	5.5*	15.6	6.5	3.7	27.1*
COc1cccc(OC)c1C(=O)N1CC(C)OC(C)C1 (configuration not stated)	-4.0	2.4	0.2	0.664	1.6	·	·	·	·	·	·
